Experiment [1] in a line: qHTS RealTime-Glo MT Cell Viability Assay in HEK293 cells - 0 hour (AID 1224880). Further: top concentration of the series differs between compounds; nearly all actives have a fitted effect of over 45% in size. Put shortly: (§1)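 600 HEK293 cells per well, dispensed already mixed with RealTime-Glo MT reagents. Compound dosing came 5 h later. The same wells were read for luminescence at 0, 8, 16, 24, 32 and 40 h of exposure at 37 C.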
A short description of experiment [2]: A CellTox Green Cytotoxicity Assay to monitor cytotoxicity in HEK293 cells - 32 hour (AID 1224881). Further: nearly all actives have a fitted effect of over 40% in size. In short, it runs like this: (§2)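 Dead-cell fluorescence measured kinetically: asymmetric cyanine dye, HEK293, 600 cells/well, 5 h settle, 23 nL cpd/DMSO, 37 C, reads 0–40 h every 8 h.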
A short description of experiment [3]: A CellTox Green Cytotoxicity Assay to monitor cytotoxicity in HepG2 cells - 0 hour (AID 1224882). Further: nearly all actives have a fitted effect of over 35% in size. Put shortly:
(§3)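 First, HepG2 cells (600/well) mixed with reagent were plated; second, after 5 h at 37 C they received compounds via pintool; third, fluorescence was measured at 0 h through 40 h at 8 h intervals.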

The nature of experiment [4]: A CellTox Green Cytotoxicity Assay to monitor cytotoxicity in HepG2 cells - 32 hour (AID 1224883). Further: nearly all actives have a fitted effect of over 50% in size. Put shortly: as §3
Experiment [5] in a line: A CellTox Green Cytotoxicity Assay to monitor cytotoxicity in HEK293 cells - 8 hour (AID 1224884). Further: nearly all actives have a fitted effect of over 35% in size. In short, it runs like this:
as §2

Experiment [6] can be described thus: qHTS RealTime-Glo MT Cell Viability Assay in HEK293 cells - 24 hour (AID 1224886). Further: top concentration of the series differs between compounds; nearly all actives have a fitted effect of over 50% in size. In short, it runs like this: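 HEK293 cells were seeded at 600 cells/well together with NanoLuc luciferase and cell-permeant prosubstrate, preincubated 5 h at 37 C/5% CO2, then given compound in DMSO by pintool. Luminescence from viable-cell prosubstrate reduction was read repeatedly over 40 h.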
Background: Quantitative high-throughput screening tests each substance at several concentrations.

Experiment [7] is described as follows: qHTS RealTime-Glo MT Cell Viability Assay in HEK293 cells - 8 hour (AID 1224887). Further: top concentration of the series differs between compounds; nearly all actives have a fitted effect of over 50% in size. Put shortly: as §1
Experiment [8] is described as follows: A CellTox Green Cytotoxicity Assay to monitor cytotoxicity in HEK293 cells - 16 hour (AID 1224888). Further: nearly all actives have a fitted effect of over 35% in size. Put shortly: as §2
Experiment [9] is described as follows: qHTS RealTime-Glo MT Cell Viability Assay in HepG2 cells - 0 hour (AID 1224889). Further: nearly all actives have a fitted effect of over 50% in size. In short, it runs like this: (§4)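 HepG2 cells were seeded at 600 cells/well together with NanoLuc luciferase and a cell-permeant prosubstrate, preincubated 5 h at 37 C/5% CO2, then pin-dosed with compounds in DMSO. Nonlytic luminescence from viable cells was read at each time point.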

Experiment [10] in a line: A CellTox Green Cytotoxicity Assay to monitor cytotoxicity in HepG2 cells - 8 hour (AID 1224890). Further: nearly all actives have a fitted effect of over 45% in size. Further: potency means the concentration at half of the fitted maximal effect. In short, it runs like this:
as §3

A short description of experiment [11]: qHTS assay to identify small molecule antagonists of the estrogen receptor alpha (ER-alpha) signaling pathway using the BG1 cell line in the presence of 0.1 nM 17-beta-estradiol - cell viability counter screen (AID 1259241). Further: nearly all actives have a fitted effect of over 40% in size. Put shortly:
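Cytotoxicity counter-screen: live-cell protease activity measured by fluorescence (30 min reagent step) in the same wells. Cells were VM7Luc4E2 with endogenous ER-alpha and ERE-driven luciferase, treated 22 hr at 37C alongside 0.1 nM 17beta-estradiol final.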

Experiment [12] is described as follows: qHTS assay to identify small molecule antagonists of the androgen receptor (AR) signaling pathway using the MDA cell line in the presence of 0.5 nM R1881 - cell viability counter screen (AID 1259242). Further: nearly all actives have a fitted effect of over 45% in size. In short, it runs like this: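 qHTS format. MDA-kb2 (MMTV-luc, AR/GR responsive) + cpd + 0.5 nM R1881 final, 16 hr 37C/0% CO2 → CellTiter-Fluor 30 min → fluorescence intensity.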

Experiment [13] concerns the target Estrogen receptor (Homo sapiens) (UniProt P03372). Put plainly: qHTS assay to identify small molecule antagonists of the estrogen receptor alpha (ER-alpha) signaling pathway using the BG1 cell line in the presence of 0.1 nM 17-beta-estradiol (AID 1259244). Further: nearly all actives have a fitted effect of over 50% in size. Put shortly: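 Reporter is a stably transfected luciferase under four estrogen responsive elements in VM7Luc4E2 cells expressing native full-length ER-alpha; inhibition of 0.1 nM (final) 17beta-estradiol-driven signal over 22 h is read by luminescence.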

Experiment [14] can be described thus: qHTS assay to identify small molecule HDAC inhibitors - cell viability counter screen (AID 1259365). Put shortly:
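CellTiter-Glo luminescence (30 min, room temperature) reported viability after a 2 h compound exposure at 37 C. Cells: wild-type HCT-116, 1,500 per well, seeded the night before.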

A short description of experiment [15]: qHTS assay to identify small molecule agonists of the sonic hedgehog signaling (Shh) pathway - cell viability counter screen (AID 1259366). Further: nearly all actives have a fitted effect of over 50% in size. In short, it runs like this: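 Cytotoxicity counter screen: CellTiter-Fluor reagent added after 23 h compound exposure, then 1 h at 37C and fluorescence read. Cells were 3T3 Gli1-Luc, seeded 2,000 per well and dosed 4 h post-plating.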

The nature of experiment [16]: qHTS assay to identify small molecule antagonists of the sonic hedgehog signaling (Shh) pathway - cell viability counter screen (AID 1259367). Further: nearly all actives have a fitted effect of over 55% in size. Further: potency means the concentration at half of the fitted maximal effect. In short, it runs like this:
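Tox21 library chemicals were tested on a Gli1-Luc NIH/3T3 clone (2,000 cells/well) stimulated by conditioned medium; viability was quantified as fluorescence from CellTiter-Fluor reagent added at 23 hr.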

Experiment [17] is described as follows: qHTS RealTime-Glo MT Cell Viability Assay in HepG2 cells - 16 hour (AID 1224885). Further: nearly all actives have a fitted effect of over 50% in size. Put shortly: as §4
Experiment [18] has as its target Androgen receptor (Homo sapiens) (UniProt P10275). Put plainly: qHTS assay to identify small molecule antagonists of the androgen receptor (AR) signaling pathway using the MDA cell line in the presence of 0.5 nM R1881 (AID 1259243). Further: nearly all actives have a fitted effect of over 50% in size. Put shortly:
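Antagonist mode quantitative HTS in MDA-kb2 MMTV-luciferase cells, agonist R1881 at 0.5 nM final, 16 hr exposure at 37C and 0% CO2, luminescent detection.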

The nature of experiment [19]: qHTS assay to identify small molecule HDAC inhibitors (AID 1259364). Further: potency means the concentration at half of the fitted maximal effect.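 Further: wild-type HCT-116 cells with endogenous class I/II HDAC activity; nearly all actives have a fitted effect of over 45% in size.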 In short, it runs like this:
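Quantitative high-throughput format: overnight-seeded HCT-116 cells got compounds for 2 hr at 37C; HDAC-Glo I/II reagent added, 30 min RT, luminescence measured.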

Experiment [20] can be described thus: qHTS assay to identify small molecule phospholipidosis (PLD) inducers (AID 1259344; active means well fitted curve in the direction sought with a large enough effect; an effect the other way counts as inactive or inconclusive). In short, it runs like this:
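Image-based: LipidTOX Red pit count/intensity per well and per cell; HepG2, 24 h compound at 37 C, PFA fixation, Hoechst counterstain.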

Several values for one entry are separate records, joined by “and”; a condition that tells them apart may be missing. Equal entries are not always repeated. Results filed as inconclusive are left out. The source holds several records for some structures; these can differ, active in one and inactive in another. Activity calls are given as the source filed them. Unless noted, the call rests on the fitted dose curve; in most records, active means well fitted curve in the direction sought with a large enough effect in the repeat runs; inconclusive means weak or mixed curves; inactive means no such curve, though single readings can be large; an effect the other way counts as inactive or inconclusive.

Sequence of Estrogen receptor (Homo sapiens) (P03372 whole entry, looked up): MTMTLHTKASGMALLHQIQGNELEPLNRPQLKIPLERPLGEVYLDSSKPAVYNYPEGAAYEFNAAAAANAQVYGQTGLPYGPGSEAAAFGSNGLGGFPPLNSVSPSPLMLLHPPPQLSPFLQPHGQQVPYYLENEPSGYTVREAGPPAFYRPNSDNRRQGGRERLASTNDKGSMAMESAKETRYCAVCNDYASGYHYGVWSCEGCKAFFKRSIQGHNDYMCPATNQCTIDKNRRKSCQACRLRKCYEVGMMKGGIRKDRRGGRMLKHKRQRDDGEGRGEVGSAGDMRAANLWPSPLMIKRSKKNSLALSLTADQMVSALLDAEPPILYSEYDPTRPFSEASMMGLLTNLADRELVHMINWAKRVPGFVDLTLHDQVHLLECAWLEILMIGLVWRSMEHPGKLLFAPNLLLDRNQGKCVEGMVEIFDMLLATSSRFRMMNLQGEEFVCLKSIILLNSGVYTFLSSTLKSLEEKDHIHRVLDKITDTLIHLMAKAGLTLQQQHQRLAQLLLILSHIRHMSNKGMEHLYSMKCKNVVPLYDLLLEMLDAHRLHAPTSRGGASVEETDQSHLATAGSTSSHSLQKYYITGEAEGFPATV
Sequence of Androgen receptor (Homo sapiens) (P10275 whole entry, looked up): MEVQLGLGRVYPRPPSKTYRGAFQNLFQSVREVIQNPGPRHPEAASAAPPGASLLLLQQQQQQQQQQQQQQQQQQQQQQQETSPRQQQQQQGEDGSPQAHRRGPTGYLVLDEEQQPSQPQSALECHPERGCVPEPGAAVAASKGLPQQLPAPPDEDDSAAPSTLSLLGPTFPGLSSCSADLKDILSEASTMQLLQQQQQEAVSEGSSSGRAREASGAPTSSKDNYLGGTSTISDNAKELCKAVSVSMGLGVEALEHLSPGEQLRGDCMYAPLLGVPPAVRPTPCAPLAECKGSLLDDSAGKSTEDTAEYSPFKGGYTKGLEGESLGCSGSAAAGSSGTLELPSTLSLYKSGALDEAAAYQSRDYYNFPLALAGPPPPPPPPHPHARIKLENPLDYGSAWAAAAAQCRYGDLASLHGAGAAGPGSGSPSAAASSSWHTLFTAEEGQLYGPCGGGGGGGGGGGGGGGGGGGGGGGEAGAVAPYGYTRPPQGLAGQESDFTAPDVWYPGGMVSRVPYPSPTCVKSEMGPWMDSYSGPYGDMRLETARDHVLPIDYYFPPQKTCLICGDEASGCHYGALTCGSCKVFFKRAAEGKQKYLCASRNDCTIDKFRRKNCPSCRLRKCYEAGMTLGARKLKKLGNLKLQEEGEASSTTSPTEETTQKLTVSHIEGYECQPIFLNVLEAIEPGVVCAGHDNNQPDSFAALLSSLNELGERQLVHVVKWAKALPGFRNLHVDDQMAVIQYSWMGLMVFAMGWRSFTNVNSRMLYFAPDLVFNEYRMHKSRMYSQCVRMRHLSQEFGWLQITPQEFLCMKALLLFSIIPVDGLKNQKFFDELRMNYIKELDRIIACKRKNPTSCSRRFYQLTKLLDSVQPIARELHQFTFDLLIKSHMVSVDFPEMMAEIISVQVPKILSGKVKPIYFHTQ

Take `O=C(c1ccc(O)cc1)c1ccc(O)cc1O`: the Potency entry in [1], in experiment [2], in [3], in [4], in experiment [5] and in experiment [6] was “inactive” in each case. Also, the Potency entry in [7], in [8], in experiment [9], in [11], in experiment [12] and in [13] was “inactive” throughout. Moreover, the Potency entry in experiment [15] and in experiment [16] was “inactive” throughout. Further, in [10], the Potency result is “inactive and 54.9 µM (active)”. Besides, in [14], the call was inactive.

`Cc1cc(=O)[nH]c(C(C)C)n1`: the Potency entry in [1], in [2], in experiment [3], in experiment [4], in [17] and in experiment [6] was “inactive” each time. For the same compound, the Potency result in [7], in [8], in experiment [9], in experiment [10], in experiment [11] and in experiment [12] was “inactive” each time. Besides, the Potency result in experiment [13], in [19], in experiment [15] and in experiment [16] was “inactive” in each case. Also, the outcome in experiment [18] and in experiment [14] was inactive.

In the case of `CCCCOCCO`, the Potency result in experiment [1], in [2], in experiment [3], in [4], in experiment [5] and in [6] was “inactive” each time. Further, the Potency result in [7], in experiment [8], in [9], in experiment [10], in experiment [11] and in [12] was “inactive” throughout. Further, the Potency entry in experiment [13], in experiment [19], in [15] and in experiment [16] was “inactive” in each case. Moreover, the call in experiment [14] was inactive.

Regarding `CC1CC(OC(=O)c2ccccc2O)CC(C)(C)C1` (configuration not stated), the Potency entry in experiment [1], in [2], in experiment [3], in experiment [4], in experiment [5] and in experiment [6] was “inactive” in each case. Besides, the Potency entry in experiment [7], in experiment [8], in [9], in [10], in [11] and in experiment [12] was “inactive” each time. The Potency entry in experiment [19] and in experiment [15] was “inactive” throughout. For the same compound, the compound was classed as inactive in [20] and in experiment [14]. Moreover, the Potency in experiment [16] was 60.5 µM (active) and inactive.

Consider `CCOC(=O)C1OC1c1ccccc1` (configuration not stated), for which the Potency entry in experiment [1], in experiment [2], in [3], in experiment [4], in [5] and in experiment [17] was “inactive” in each case. Besides, the Potency entry in experiment [7], in experiment [8], in [9], in [10], in experiment [11] and in experiment [12] was “inactive” throughout. The Potency result in experiment [15] and in experiment [16] was “inactive” throughout. In experiment [19], the Potency was 49.5 µM (active). Besides, in experiment [14], the outcome was inactive.

Regarding `c1ccc2[nH]cnc2c1`, the Potency result in experiment [1], in experiment [2], in experiment [3], in experiment [4], in experiment [5] and in [6] was “inactive” in each case. Further, the Potency entry in experiment [7], in experiment [8], in experiment [9], in [10], in experiment [11] and in experiment [12] was “inactive” each time. Further, the Potency entry in experiment [19], in experiment [15] and in experiment [16] was “inactive” throughout. In addition, in experiment [14], the compound was classed as inactive.

For the compound `CC(C)(C)C1CCC(O)CC1` (configuration not stated), the Potency result in experiment [1], in [2], in [3], in experiment [4], in experiment [5] and in experiment [6] was “inactive” each time. In addition, the Potency entry in experiment [7], in [8], in [9], in experiment [10], in experiment [11] and in experiment [12] was “inactive” each time. The Potency result in experiment [13], in experiment [19], in experiment [15] and in experiment [16] was “inactive” throughout. In addition, the compound was called inactive in experiment [14].

The values are drawn from PubChem BioAssay (Tox21).
